Targets with a hit are over-represented here; the source holds about 7,900 in all. About 0.6% of all pairs of compound and target were hits. Unmarked numbers belong to inactive results.
What was measured:
Assay in all cases: log2 fold change, soluble protein after heating vs DMSO (PISA); higher = thermal stabilisation; K562 cells, 10 uM, 30 min; active = over 0.2 and 3.5 SD of the protein, either way, in both replicates (recomputed)
[1] = compound: COC1=CC=C(C=C1)CN2C=CC3=C2C=C(C=C3)C(=O)NO
Method in brief: (§1)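 K562 cells at 2×10^6 cells/mL were treated with 10 μM compound for 30 min. Aliquots were heated for 3 min across 48°C-58°C, pooled, and extracted in PBS with 0.5% NP-40 at 4°C; soluble protein was the supernatant after 21,000xg for 90 min. Soluble protein was quantified by TMTpro 16plex LC-MS/MS with channel sums equalised, and reported as log2 fold change in thermal stability against DMSO controls, with values from duplicates.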

filanesib = compound: CON(C)C(=O)N1N=C(c2cc(F)ccc2F)S[C@@]1(CCCN)c1ccccc1 [filanesib]
Method in brief: as §1

zotarolimus = compound: CO[C@H]1C[C@@H]2CC[C@@H](C)[C@@](O)(O2)C(=O)C(=O)N2CCCC[C@H]2C(=O)O[C@H]([C@H](C)C[C@@H]2CC[C@H](n3cnnn3)[C@H](OC)C2)CC(=O)[C@H](C)/C=C(\C)[C@@H](O)[C@@H](OC)C(=O)[C@H](C)C[C@H](C)/C=C/C=C/C=C/1C [zotarolimus]
Method in brief: as §1

idasanutlin = compound: COc1cc(C(=O)O)ccc1NC(=O)[C@@H]1N[C@@H](CC(C)(C)C)[C@](C#N)(c2ccc(Cl)cc2F)[C@H]1c1cccc(Cl)c1F [idasanutlin]
Method in brief: as §1

alisertib = compound: COc1cc(Nc2ncc3c(n2)-c2ccc(Cl)cc2C(c2c(F)cccc2OC)=NC3)ccc1C(=O)O [alisertib]
Method in brief: as §1

[2] = compound: COc1cc2nc(-c3cc(F)ccc3O)nc(N[C@@H]3CNC[C@H]3C(C)(C)O)c2cc1OC
Method in brief: as §1

gefitinib = compound: COc1cc2ncnc(Nc3ccc(F)c(Cl)c3)c2cc1OCCCN1CCOCC1 [gefitinib]
Method in brief: as §1

[3] = compound: COc1cccc2cc(-c3nc([C@H]4CC[C@H](C(=O)O)CC4)n4ncnc(N)c34)[nH]c12
Method in brief: as §1

lapatinib = compound: CS(=O)(=O)CCNCc1ccc(-c2ccc3ncnc(Nc4ccc(OCc5cccc(F)c5)c(Cl)c4)c3c2)o1 [lapatinib]
Method in brief: as §1

pictilisib = compound: CS(=O)(=O)N1CCN(Cc2cc3nc(-c4cccc5[nH]ncc45)nc(N4CCOCC4)c3s2)CC1 [pictilisib]
Method in brief: as §1

[4] = compound: CS(=O)(=O)c1ccc(-c2cnc(N)c(C(=O)Nc3ccccc3)n2)cc1
Method in brief: as §1

crizotinib = compound: C[C@@H](Oc1cc(-c2cnn(C3CCNCC3)c2)cnc1N)c1c(Cl)ccc(F)c1Cl [crizotinib]
Method in brief: as §1

[5] = compound: C[C@@H]1COCCN1C2=NC(=NC(=C2)C3(CC3)S(=O)(=O)C)C4=C5C=CNC5=CC=C4
Method in brief: as §1

[6] = compound: C[C@H](C1=CC=C(C=C1)C(=O)NC2=C3C=CNC3=NC=C2)N
Method in brief: as §1

duvelisib = compound: C[C@H](Nc1ncnc2nc[nH]c12)c1cc2cccc(Cl)c2c(=O)n1-c1ccccc1 [duvelisib]
Method in brief: as §1

gandotinib = compound: Cc1cc(Nc2cc(CN3CCOCC3)c3nc(C)c(Cc4ccc(Cl)cc4F)n3n2)n[nH]1 [gandotinib]
Method in brief: as §1

tozasertib = compound: Cc1cc(Nc2cc(N3CCN(C)CC3)nc(Sc3ccc(NC(=O)C4CC4)cc3)n2)n[nH]1 [tozasertib]
Method in brief: as §1

[7] = compound: Cc1cc(SCc2sc(-c3ccc(C(F)(F)F)cc3)nc2C)ccc1OCC(=O)O
Method in brief: as §1

doramapimod = compound: Cc1ccc(-n2nc(C(C)(C)C)cc2NC(=O)Nc2ccc(OCCN3CCOCC3)c3ccccc23)cc1 [doramapimod]
Method in brief: as §1

ispinesib = compound: Cc1ccc(C(=O)N(CCCN)[C@@H](c2nc3cc(Cl)ccc3c(=O)n2Cc2ccccc2)C(C)C)cc1 [ispinesib]
Method in brief: as §1

Chain of UniProt Q14493 (Q14493 whole entry, looked up): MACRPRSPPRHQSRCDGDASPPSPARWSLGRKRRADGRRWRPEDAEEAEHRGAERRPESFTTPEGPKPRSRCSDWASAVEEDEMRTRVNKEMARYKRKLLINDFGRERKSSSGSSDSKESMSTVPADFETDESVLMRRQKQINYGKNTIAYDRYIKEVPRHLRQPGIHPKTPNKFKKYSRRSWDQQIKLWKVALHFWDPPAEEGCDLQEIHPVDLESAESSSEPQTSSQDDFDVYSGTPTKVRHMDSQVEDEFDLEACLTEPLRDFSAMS
Chain of UniProt Q8TC12 (Q8TC12 whole entry, looked up): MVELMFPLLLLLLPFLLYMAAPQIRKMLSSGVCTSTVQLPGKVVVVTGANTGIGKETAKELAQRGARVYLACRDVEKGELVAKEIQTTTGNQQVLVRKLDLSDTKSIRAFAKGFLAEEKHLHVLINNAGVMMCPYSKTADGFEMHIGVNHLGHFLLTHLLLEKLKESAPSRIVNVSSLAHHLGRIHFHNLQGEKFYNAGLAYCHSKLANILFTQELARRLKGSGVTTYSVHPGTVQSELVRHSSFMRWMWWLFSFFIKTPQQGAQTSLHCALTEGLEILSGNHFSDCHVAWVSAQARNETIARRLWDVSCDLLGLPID
Chain of UniProt Q9NW64 (Q9NW64 whole entry, looked up): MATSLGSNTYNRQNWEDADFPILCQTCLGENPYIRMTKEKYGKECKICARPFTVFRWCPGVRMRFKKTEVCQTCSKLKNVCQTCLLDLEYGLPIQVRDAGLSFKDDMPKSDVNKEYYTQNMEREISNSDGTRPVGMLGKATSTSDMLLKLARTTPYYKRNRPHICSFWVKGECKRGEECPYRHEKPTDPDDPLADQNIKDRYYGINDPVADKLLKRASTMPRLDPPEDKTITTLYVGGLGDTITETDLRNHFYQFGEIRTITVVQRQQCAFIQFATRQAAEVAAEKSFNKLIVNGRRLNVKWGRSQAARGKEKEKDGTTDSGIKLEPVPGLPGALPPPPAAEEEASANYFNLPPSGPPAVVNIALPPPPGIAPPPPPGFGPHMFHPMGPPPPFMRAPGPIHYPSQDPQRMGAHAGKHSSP
Chain of UniProt O94979 (O94979 whole entry, looked up): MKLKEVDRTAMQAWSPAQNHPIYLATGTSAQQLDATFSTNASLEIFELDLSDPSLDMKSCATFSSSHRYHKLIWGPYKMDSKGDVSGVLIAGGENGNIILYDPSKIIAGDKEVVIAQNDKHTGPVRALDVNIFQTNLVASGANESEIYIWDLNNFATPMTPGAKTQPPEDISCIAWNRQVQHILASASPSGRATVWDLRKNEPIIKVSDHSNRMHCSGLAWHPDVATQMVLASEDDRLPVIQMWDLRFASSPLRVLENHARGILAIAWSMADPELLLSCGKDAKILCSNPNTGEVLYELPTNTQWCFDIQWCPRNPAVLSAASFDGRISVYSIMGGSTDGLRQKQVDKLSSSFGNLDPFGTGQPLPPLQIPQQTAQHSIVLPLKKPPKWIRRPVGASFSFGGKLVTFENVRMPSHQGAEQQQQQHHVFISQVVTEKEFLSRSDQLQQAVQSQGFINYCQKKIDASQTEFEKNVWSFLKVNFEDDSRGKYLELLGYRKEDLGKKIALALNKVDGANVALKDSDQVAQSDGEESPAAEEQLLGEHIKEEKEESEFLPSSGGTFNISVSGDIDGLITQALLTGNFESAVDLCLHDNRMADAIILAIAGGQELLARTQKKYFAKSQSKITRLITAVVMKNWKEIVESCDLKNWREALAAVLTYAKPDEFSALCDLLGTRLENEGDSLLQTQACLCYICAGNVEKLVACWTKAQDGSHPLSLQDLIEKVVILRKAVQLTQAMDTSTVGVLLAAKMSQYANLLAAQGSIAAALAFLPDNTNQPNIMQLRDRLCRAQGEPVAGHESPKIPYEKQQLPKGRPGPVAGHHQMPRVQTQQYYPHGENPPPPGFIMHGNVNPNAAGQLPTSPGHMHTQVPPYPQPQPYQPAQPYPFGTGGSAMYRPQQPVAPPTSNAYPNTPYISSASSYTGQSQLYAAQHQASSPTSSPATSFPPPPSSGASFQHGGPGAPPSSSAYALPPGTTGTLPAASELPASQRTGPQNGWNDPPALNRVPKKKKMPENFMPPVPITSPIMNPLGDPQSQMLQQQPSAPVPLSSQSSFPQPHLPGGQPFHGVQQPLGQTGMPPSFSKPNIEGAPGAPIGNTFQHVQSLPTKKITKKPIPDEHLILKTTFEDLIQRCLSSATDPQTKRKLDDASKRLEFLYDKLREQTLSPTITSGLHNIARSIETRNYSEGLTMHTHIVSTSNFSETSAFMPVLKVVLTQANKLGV
Chain of UniProt Q8NBX0 (Q8NBX0 whole entry, looked up): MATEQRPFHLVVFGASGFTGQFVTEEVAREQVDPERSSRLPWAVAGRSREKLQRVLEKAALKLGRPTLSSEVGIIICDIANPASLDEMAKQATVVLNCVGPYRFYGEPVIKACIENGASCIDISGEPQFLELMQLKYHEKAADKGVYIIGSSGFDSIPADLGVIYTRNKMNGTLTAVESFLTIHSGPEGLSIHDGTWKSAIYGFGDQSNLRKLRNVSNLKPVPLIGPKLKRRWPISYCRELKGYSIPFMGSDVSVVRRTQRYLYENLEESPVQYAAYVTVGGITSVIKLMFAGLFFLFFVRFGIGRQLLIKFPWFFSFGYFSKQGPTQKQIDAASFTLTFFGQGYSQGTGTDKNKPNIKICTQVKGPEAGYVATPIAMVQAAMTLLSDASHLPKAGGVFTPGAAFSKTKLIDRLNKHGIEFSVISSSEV
Chain of UniProt Q96EV2 (Q96EV2 whole entry, looked up): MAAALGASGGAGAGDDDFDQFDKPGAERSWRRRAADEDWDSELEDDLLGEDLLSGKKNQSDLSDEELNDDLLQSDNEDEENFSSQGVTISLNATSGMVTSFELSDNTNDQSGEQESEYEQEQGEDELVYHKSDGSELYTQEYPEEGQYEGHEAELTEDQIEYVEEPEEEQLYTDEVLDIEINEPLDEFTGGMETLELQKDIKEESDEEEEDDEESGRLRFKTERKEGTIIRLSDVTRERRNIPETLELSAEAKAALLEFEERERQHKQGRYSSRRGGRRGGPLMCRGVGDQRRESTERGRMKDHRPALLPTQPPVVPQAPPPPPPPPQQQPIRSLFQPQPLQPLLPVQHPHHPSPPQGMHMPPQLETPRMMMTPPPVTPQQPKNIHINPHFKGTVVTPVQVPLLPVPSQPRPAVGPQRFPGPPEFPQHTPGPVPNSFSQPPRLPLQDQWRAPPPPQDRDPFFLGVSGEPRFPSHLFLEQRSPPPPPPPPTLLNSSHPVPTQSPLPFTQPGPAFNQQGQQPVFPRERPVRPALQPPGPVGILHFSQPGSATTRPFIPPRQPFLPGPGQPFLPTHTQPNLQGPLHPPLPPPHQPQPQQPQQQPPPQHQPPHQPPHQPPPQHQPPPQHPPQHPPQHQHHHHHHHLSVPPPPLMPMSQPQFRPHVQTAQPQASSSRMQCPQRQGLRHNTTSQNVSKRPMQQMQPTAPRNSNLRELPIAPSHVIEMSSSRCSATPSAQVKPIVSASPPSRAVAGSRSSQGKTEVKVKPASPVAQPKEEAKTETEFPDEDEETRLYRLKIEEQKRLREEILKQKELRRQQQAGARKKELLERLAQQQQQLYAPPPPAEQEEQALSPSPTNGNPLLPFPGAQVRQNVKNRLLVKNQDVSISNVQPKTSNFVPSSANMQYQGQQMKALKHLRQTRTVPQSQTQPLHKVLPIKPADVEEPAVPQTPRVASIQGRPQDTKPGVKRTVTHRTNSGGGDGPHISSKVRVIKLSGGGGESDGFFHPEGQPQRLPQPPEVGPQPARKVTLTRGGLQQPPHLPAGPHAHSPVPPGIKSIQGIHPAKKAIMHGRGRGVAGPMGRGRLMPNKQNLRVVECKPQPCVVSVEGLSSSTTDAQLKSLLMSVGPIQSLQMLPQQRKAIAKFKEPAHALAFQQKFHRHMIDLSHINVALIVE
Chain of UniProt Q5VZM2 (Q5VZM2 whole entry, looked up): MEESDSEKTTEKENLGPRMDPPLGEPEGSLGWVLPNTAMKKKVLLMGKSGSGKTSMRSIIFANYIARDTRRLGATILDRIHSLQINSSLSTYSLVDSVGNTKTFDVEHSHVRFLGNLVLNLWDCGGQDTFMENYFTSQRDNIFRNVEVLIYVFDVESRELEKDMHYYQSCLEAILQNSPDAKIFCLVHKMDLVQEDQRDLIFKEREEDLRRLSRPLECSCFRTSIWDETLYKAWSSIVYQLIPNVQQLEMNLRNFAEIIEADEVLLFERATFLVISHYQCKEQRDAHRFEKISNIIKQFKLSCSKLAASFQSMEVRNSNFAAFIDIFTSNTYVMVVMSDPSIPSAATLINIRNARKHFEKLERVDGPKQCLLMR

Target | log2 fold change [1] | log2 fold change (filanesib) | log2 fold change (zotarolimus) | log2 fold change (idasanutlin) | log2 fold change (alisertib) | log2 fold change [2] | log2 fold change (gefitinib) | log2 fold change [3] | log2 fold change (lapatinib) | log2 fold change (pictilisib) | log2 fold change [4] | log2 fold change (crizotinib) | log2 fold change [5] | log2 fold change [6] | log2 fold change (duvelisib) | log2 fold change (gandotinib) | log2 fold change (tozasertib) | log2 fold change [7] | log2 fold change (doramapimod) | log2 fold change (ispinesib)
SGPL1 (UniProt O95470) | -0.064 | 0.107 | -0.011 | 0.051 | -0.046 | 0.012 | 0.001 | -0.115 | 0.04 | -0.013 | 0.095 | 0.077 | -0.034 | 0.011 | 0.019 | 0.259 | -0.089 | 0.024 | 0.084 | 0.077
SEC31A (UniProt O94979) | 0.01 | 0.063 | 0.029 | -0.039 | 0.006 | 0.211 | 0.008 | -0.01 | -0.036 | -0.002 | 0.045 | -0.011 | 0.007 | 0.084 | 0.004 | -0.158 | 0.049 | 0.064 | 0 | 0.034
RDH11 (UniProt Q8TC12) | 0.087 | -0.046 | 0.093 | 0.032 | -0.01 | -0.333 | 0.071 | 0 | 0.03 | 0.241 | 0.164 | -0.303 | 0.082 | 0.116 | 0.11 | 0.115 | -0.029 | 0.425 (active) | 0.098 | -0.365
SCCPDH (UniProt Q8NBX0) | 0.436 (active) | 0.139 | 0.349 | 0.025 | -0.058 | -0.026 | -0.016 | 0.076 | 0.015 | 0.135 | 0.074 | 0.333 | 0.058 | -0.093 | 0.068 | 0.313 | -0.018 | 0.124 | 0.007 | 0.081
RBM22 (UniProt Q9NW64) | -0.105 | 0.096 | 0 | 0.056 | -0.002 | 0.021 | -0.058 | 0.083 | 0.036 | -0.031 | -0.045 | 0.061 | -0.053 | 0.121 | -0.052 | -0.04 | -0.052 | 0 | -0.025 | -0.053
SAAL1 (UniProt Q96ER3) | -0.179 | -0.032 | 0.016 | -0.11 | -0.067 | 0.214 | -0.055 | 0.018 | -0.002 | -0.018 | 0.013 | -0.129 | 0.047 | 0.008 | 0.036 | 0.022 | -0.044 | 0.019 | -0.006 | -0.049
RPA1 (UniProt P27694) | 0.053 | -0.006 | 0.018 | -0.042 | 0.027 | 0.049 | -0.001 | -0.133 | 0.006 | -0.088 | -0.028 | -0.019 | -0.199 | 0.036 | -0.035 | -0.103 | 0.015 | 0.022 | -0.05 | 0.004
RRAGB (UniProt Q5VZM2) | -0.018 | -0.059 | -0.086 | -0.026 | -0.054 | -0.078 | -0.003 | 0.053 | 0.042 | 0.052 | 0.016 | -0.131 | 0.01 | -0.123 | 0.01 | -0.008 | -0.007 | -0.011 | 0.015 | -0.065
RECQL (UniProt P46063) | 0.022 | -0.091 | 0.035 | -0.056 | -0.061 | -0.038 | -0.004 | 0.031 | 0.043 | 0.024 | 0.031 | 0.033 | 0.112 | -0.082 | 0.051 | -0.057 | 0.001 | 0.003 | -0.011 | 0.056
RAC1 (UniProt P63000) | 0.474 (active) | -0.118 | 0.044 | 0.003 | -0.066 | 0.02 | 0.039 | 0.006 | 0.004 | -0.094 | -0.094 | 0 | -0.04 | -0.06 | 0.001 | -0.037 | 0.065 | -0.044 | 0.112 | 0.024
RBM25 (UniProt P49756) | 0.285 (active) | 0.112 | 0.022 | 0.022 | -0.044 | -0.035 | 0.001 | 0.043 | -0.024 | 0.052 | -0.071 | -0.052 | 0.09 | -0.01 | 0.037 | -0.166 | -0.012 | -0.074 | 0.057 | -0.049
RPS12 (UniProt P25398) | -0.009 | 0.018 | -0.026 | 0.048 | -0.17 | -0.057 | -0.02 | -0.159 | 0.062 | -0.033 | -0.041 | 0.078 | -0.098 | 0.165 | -0.061 | 0.124 | -0.003 | -0.011 | 0.012 | 0.017
SLBP (UniProt Q14493) | -0.148 | -0.035 | 0.112 | 0.224 | -0.152 | -0.199 | 0.034 | 0.077 | 0.004 | 0.05 | -0.026 | -0.042 | 0.132 | 0.003 | -0.128 | -0.022 | -0.012 | 0.055 | 0.007 | -0.063
RABGAP1L isoform 3 (UniProt Q5R372) | -0.108 | -0.026 | -0.006 | -0.05 | -0.008 | -0.025 | 0.035 | 0.033 | 0.012 | -0.066 | -0.018 | 0.005 | -0.004 | -0.138 | -0.013 | -0.018 | -0.011 | 0.05 | 0.052 | 0.046
RBM33 (UniProt Q96EV2) | 0.134 | 0.013 | 0.03 | 0.042 | -0.031 | -0.078 | 0.035 | -0.028 | 0.008 | -0.044 | -0.01 | 0.058 | -0.063 | -0.077 | 0.016 | 0.03 | -0.019 | 0.043 | -0.022 | -0.085
RPS27A (UniProt P62979) | -0.084 | 0.215 | 0.009 | 0.129 | -0.041 | -0.066 | -0.076 | -0.185 | -0.006 | -0.13 | 0.05 | 0.053 | -0.229 | 0.088 | -0.218 | 0.347 | 0.013 | 0 | -0.049 | -0.047

— the supplement of paper PMC10849652
